The source made the active and inactive calls. Where a call stands in place of a potency, no number is given. Calls follow the shape of the full dose curve.

The target in this test is Estrogen receptor (Homo sapiens) (UniProt P03372). Nature of the test: qHTS assay to identify small molecule agonists of the estrogen receptor alpha (ER-alpha) signaling pathway in the presence of an antagonist (AID 1259383). Also: top concentration of the series differs between compounds; nearly all actives have a fitted effect of over 15% in size. Particulars: VM7Luc4E2 cells, ERE-luciferase, +ICI-182,780, 22 h; series mostly up to 92.4 µM. The source says: National Center for Advancing Translational Sciences [NCATS] NIH Chemical Genomics Center [NCGC] U.S. Environmental Protection Agency [EPA] National Institutes of Environmental Health Sciences [NIEHS] National Toxicology Program [NTP] Assay overview: Estrogen receptor (ER), a member of nuclear hormone receptor plays an important role in development, metabolic homeostasis and reproduction. Two subtypes of ER, ER-alpha and ER-beta, have similar expression patterns with some uniqueness in both types. Endocrine disrupting chemicals (EDCs) and their interactions with steroid hormone receptors like ER causes disruption of normal endocrine function. Therefore, it is important to understand the effect of environmental chemicals in ER signaling pathway. For identifying ER agonists, VM7Luc4E2 cell line has been used in the current assay. VM7Luc4E2 cell line (provided by Denison MS, University of California) endogenously expresses full-length ER-alpha and is stably transfected with a plasmid containing four estrogen responsive elements (ERE) upstream of a luciferase reporter gene. This current screening for measuring luciferase reporter gene activity using VM7Luc4E2 cells against Tox21 10K library collection is a confirmation study on agonist mode screening in presence of ER-antagonist (ICI-182,780) at 10.0nM final concentration.
Chain of Estrogen receptor (Homo sapiens) (P03372 whole entry, looked up): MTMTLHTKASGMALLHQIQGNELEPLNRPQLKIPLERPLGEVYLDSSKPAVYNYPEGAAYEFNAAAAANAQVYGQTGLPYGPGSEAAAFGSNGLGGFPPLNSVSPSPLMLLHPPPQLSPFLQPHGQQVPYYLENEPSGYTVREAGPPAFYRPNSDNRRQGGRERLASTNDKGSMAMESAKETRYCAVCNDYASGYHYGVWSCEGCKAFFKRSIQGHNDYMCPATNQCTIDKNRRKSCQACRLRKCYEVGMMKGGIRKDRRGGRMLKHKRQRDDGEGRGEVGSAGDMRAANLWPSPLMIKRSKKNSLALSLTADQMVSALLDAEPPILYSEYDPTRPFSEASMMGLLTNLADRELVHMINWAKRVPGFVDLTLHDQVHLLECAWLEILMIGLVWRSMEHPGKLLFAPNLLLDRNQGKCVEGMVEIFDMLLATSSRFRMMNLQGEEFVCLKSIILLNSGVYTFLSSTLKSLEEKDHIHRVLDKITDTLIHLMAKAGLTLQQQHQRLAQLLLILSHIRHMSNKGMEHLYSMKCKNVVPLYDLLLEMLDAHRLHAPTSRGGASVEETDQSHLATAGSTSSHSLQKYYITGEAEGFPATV
Assay Protocol Summary: VM7Luc4E2 cells were cultured in phenol red free assay medium containing 10% charcoal stripped FBS for 5 days prior to the assay. The cells were dispensed at 4,000 cells in 4uL of assay medium per well into white wall/solid-bottom 1536-well plates (Corning Life Sciences, Corning, NY) using a Multidrop Combi (Thermo Fisher Scientific Inc., Waltham, MA) dispenser. After the assay plates were incubated at 37C and 5% CO2 for 24hr, 1uL of 10.0nM (final concentration) ICI-182,780 or assay buffer was added using two separate tips of Flying Reagent Dispenser (FRD, Aurora Discovery, San Diego, CA). Then 23nL of compounds dissolved in DMSO at 15 concentrations and positive controls or DMSO only was transferred to the assay plates by a Pintool station (Wako, San Diego, CA). The assay plates were incubated at 37C and 5% CO2 for 22hr. For luciferase read, 4uL/well ONE-Glo reagent (Promega Corporation, Madison, WI) was added to each well using FRD and after 30min incubation at room temperature, luminescence signal was measured on ViewLux plate reader (PerkinElmer, Shelton, CT).
(In general: Quantitative high-throughput screening tests each substance at several concentrations.)
For `CCC(C)(C)c1ccc(CC(C)CN2C[C@@H](C)O[C@@H](C)C2)cc1` (stereo not given in full), the Potency entry was “inactive”.
For `CN[C@H]1CC[C@@H](c2ccc(Cl)c(Cl)c2)c2ccc(S(N)(=O)=O)cc21`, the Potency result was “inactive”.
Regarding `Oc1ccc(Cl)cc1C1CCCC1`, the Potency result is “inactive”.
Take `O=C(N[C@H](CO)[C@H](O)c1ccc([N+](=O)[O-])cc1)C(Cl)Cl`: the Potency result is “inactive”.
On to `CC(C=O)c1ccccc1` (stereo not given), for which the Potency entry is “inactive”.
Regarding `CC(C)(c1ccc(Oc2ccc(N)cc2)cc1)c1ccc(Oc2ccc(N)cc2)cc1`, the Potency entry was “inactive”.
For `CCOC(=O)[C@H](C)O`, the Potency entry was “inactive”.
With `CCOC(=O)[C@H](O)[C@@H](O)C(=O)OCC`, the Potency entry was “inactive”.
With `CN(C[C@@H](CC[N+]12CCC(C3CCCCC3)(CC1)CC2)c1ccc(Cl)c(Cl)c1)C(=O)c1cc(C(F)(F)F)cc(C(F)(F)F)c1`, the Potency result was “inactive”.
With `O=C1CCC(=O)N1`, the Potency entry was “inactive”.
For `CCOC(=O)C1=NN(c2ccc(Cl)cc2Cl)C(C)(C(=O)OCC)C1` (stereo not given) the value was “inactive”.
For `Cc1cc(C)c(O)c(C(C)(C)C)c1`, the Potency entry is “inactive”.
For `CCCCCCCCCCCCCCCCCCNC(=O)OC1CCN(C(=O)OC[C@H](COC(=O)N(Cc2cccc[n+]2CC)C(=O)c2ccccc2OC)OC)CC1`, the Potency entry was “inactive”.
As to `COc1cc(/C=C/C(=O)CC(=O)/C=C/c2ccc(O)c(OC)c2)ccc1O`, the Potency result is “inactive”.
On to `O=[N+]([O-])c1ccc(CO)cc1`, for which the Potency entry is “inactive”.
With `CSc1nnc(C(C)(C)C)c(=O)[nH]1`, the Potency result was “inactive”.
For `CCc1c(C)cc(N)c(CC)c1N` the value was “inactive”; for `CCc1cccc(CC)c1`, “inactive”.
`O=C1OC(O)C(C(Cl)Cl)=C1Cl` (stereo not given): the Potency result is “inactive”.
Next, `[Cl][Sc]([Cl])[Cl]`: “inactive”.
Take `O=C(NCc1ncc(C(F)(F)F)cc1Cl)c1c(Cl)cccc1Cl`: the Potency entry was “inactive”.
Take `CCCCCc1ccc(O)cc1`: the Potency entry is “inactive”.
For `COc1cc(OC)nc(NC(=O)NS(=O)(=O)Nc2ccccc2C(=O)N(C)C)n1` the value was “inactive”.
For `O=C1OC(=O)c2cc(-c3ccc4c(c3)C(=O)OC4=O)ccc21`, the Potency result was “inactive”.
For `C/C(=N\[Si](C)(C)C)O[Si](C)(C)C` the value was “inactive”; for `CCC(O)CO` (stereo not given), “inactive”.
`Nc1c(Br)cc([N+](=O)[O-])cc1Br`: the Potency result is “inactive”.
As for `CCN(CC)c1ccc2c(c1)Oc1cc(N(CC)CC)ccc1C21OC(=O)c2ccccc21`, the Potency result is “inactive”.
With `O[Si](c1ccccc1)(c1ccccc1)c1ccccc1`, the Potency result was “inactive”.
With `CCc1cccc(C)c1N(C(=O)CS(=O)(=O)O)C(C)COC` (stereo not given), the Potency result was “inactive”.
Turning to `CC/C=C\C/C=C\C/C=C\CCCCCCCC(=O)OC`, the Potency entry is “inactive”.
Take `Cc1ccc2sc3cccc(C)c3c2c1`: the Potency entry is “inactive”.
`Cn1ccnc1`: the Potency entry was “inactive”.
Take `CCN(CC)c1ccc(C=O)c(O)c1`: the Potency entry was “inactive”.
Next, `CCCCCCCCSCc1cc(C)c(O)c(CSCCCCCCCC)c1`: “inactive”; `CO[Si](OC)(c1ccccc1)c1ccccc1`: “inactive”.
For `NC(=O)c1ccccc1Cl`, the Potency result was “inactive”.
For `Cc1ccc2nc(-c3ccc(N)cc3)sc2c1S(=O)(=O)O` the value was “inactive”; for `CCC(=O)OC/C=C(\C)CCC=C(C)C`, “inactive”; for `CCn1c2ccccc2c2ccccc21`, “inactive”.

Values taken from PubChem BioAssay (Tox21).
